Compound activity from PubChem BioAssay.
TDP1 cell CPT: growth inhibition of DT40 Tdp1-/-;hTDP1 cells with camptothecin (screen for TDP1 inhibitors). Potency, µM (doses to about 46.2 µM), inactives show top-dose activity change, negative = growth inhibition, actives largely listed as inhibitors. chicken DT40 Tdp1-/-;hTDP1 cells + 20 nM CPT, ATP luminescence, 48 h. actives 12% (n = 420,000); also: potency is read from the fitted curve at half-maximal effect; nearly all actives have a fitted effect of over 55% in size
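Chicken DT40 Tdp1-/- cells complemented with human TDP1, 400 cells/well, exposed to compounds plus 20 nM camptothecin for at least 48 h at 37 C; viability read as ATP content by CellTiter-Glo luminescence.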
TDP1 cell noCPT: qHTS for Inhibitors of human tyrosyl-DNA phosphodiesterase 1 (TDP1): qHTS in cells in absence of CPT; DT40 Tdp1-/- hTDP1 cells, no CPT, ATP luminescence, 48 h; Potency, µM (highest dose often 46.2 µM), for inactives: at the top dose activity change, negative = growth inhibition, hits mostly inhibitors; actives 15% (n = 420,000); also: potency is read from the fitted curve at half-maximal effect; nearly all actives have a fitted effect of over 55% in size
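Seeded 400 DT40-hTDP1 cells/well (vehicle DMSO, no 20 nM CPT); pinned compounds; ≥48 hr at 37 °C; CellTiter-Glo luminescence as viability measure.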
ELG1 DNA repair: ELG1-dependent DNA repair inhibition; HEK293T ELG1-luciferase reporter, luminescence, 16 h; DNA damage induced by 5-fluorouridine; Potency, µM (top dose mostly 46.1 µM), for inactives: at the top dose activity change, negative = inhibition, most hits filed as inhibitors; actives 2.3% (n = 330,000); AID 504467; also: potency is read from the fitted curve at half-maximal effect; nearly all actives have a fitted effect of over 55% in size
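Reporter activity after DNA damage by 5-fluorouridine is monitored. Compound-treated cells incubate 16 hr at 37 °C, then ONE-Glo is added for 30 min before luminescence reading.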
HT1080 IDH1KD tx: HT-1080 IDH1 knockdown cell toxicity (counter line); Potency, µM (doses to about 46.1 µM), inactives show top-dose activity, negative = toxicity, actives largely listed as cytotoxic; HT-1080 IDH1 knockdown viability, ATP luminescence, 48 h; actives 2% (n = 360,000);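 also: potency is read from the fitted curve at half-maximal effect; 0% = DMSO wells and -100% = cell-free medium wells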
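After a 2 h attachment period, IDH1KD HT-1080 cells took pin-transferred compound for 48 h at 37 °C; ATP-based luminescence after 10 min room-temperature reagent incubation reported viability.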
HT1080NT lethal: kills 2HG-producing HT-1080-NT fibrosarcoma cells; HT-1080-NT fibrosarcoma viability, CellTiter-Glo ATP luminescence, 48 h; Potency, µM (top dose mostly 46.1 µM), without a hit: at the highest dose activity, negative = less viability, actives largely listed as cytotoxic; actives 1.6% (n = 360,000); AID 686970;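 also: NT is the 2HG producing partner of a matched IDH1 knockdown line; potency is read from the fitted curve at half-maximal effect; 0% = DMSO-treated cells and -100% = media-only wells without cells; nearly all actives have a fitted effect of over 55% in size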
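Toxicity toward the 2HG-producing NT line was scored as %Activity, normalised to DMSO and no-cell wells, from CellTiter-Glo luminescence after 48 hours' treatment.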
IL1B secr inh: blocks inflammasome-driven IL-1 beta release | THP-1 LPS/ATP IL-1B secretion, AlphaLISA, 16 h; hits give low values | activity change, % at 57.5 µM | actives 4.7% (n = 360,000) | AID 743279; in the data active = activity change below about -50%; inconclusive = mostly about -30% to -49%
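THP-1 cells pretreated 1 hr with compounds (up to 57.5 uM final), then stimulated with LPS (250 ng/mL final) plus ATP (1.25 mM final); secreted IL-1B measured by AlphaLISA after 16 hr, decreased signal indicating inhibition.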
Numbers without * were called inactive; ? = inconclusive; · = no result given; ! = repeats disagree; [ ] = remark or other dose. Compounds with a hit are over-represented: about 19% of the library has one in this group of screens. Unless noted, calls follow the shape of the dose curve; as a rule, active = well fitted curve in the direction sought with a large enough effect; inconclusive = small, poorly fitted or top-dose-only effect, or another doubt; inactive = no such curve, though single readings can be large; an effect the other way counts as inactive or inconclusive. Unless noted, % is scaled to controls: 0 for no effect and ±100 for the full control effect.

SMILES	TDP1 cell CPT	TDP1 cell noCPT	ELG1 DNA repair	HT1080 IDH1KD tx	HT1080NT lethal	IL1B secr inh
C[C@@H]1CNC(=O)c2c(C(=O)Nc3ccc(CNC(=O)OC(C)(C)C)cc3)ncn21	23µM*	9.2µM*	·	-10%	-12%	-12
O=c1[nH]c(=S)n(C2CC2)c(O)c1/C=N/Nc1cccc2ccccc12	16µM*	?	13%	-9%	-1%	6
CC1CC2C(C(O)CC3(C)C(O)CCC23)C2(C)CCC(=O)C=C12 (centres undefined)	15%	-8%	·	4%	4%	-5
O=c1c2ccccc2nc(Cc2ccccc2)n1-c1ccccc1	?	15µM*	?	-2%	0%	16
Fc1ccc(C(OCCN2CCN(C/C=C/c3ccccc3)CC2)c2ccc(F)cc2)cc1	5.2µM*	3.3µM*	·	·	·	·
Cc1cc(N2C(=O)CC(N3CCC(n4c(=O)[nH]c5ccccc54)CC3)C2=O)no1 (centres undefined)	?	?	10%	16%	23%	0
CC[C@H]1[C@@H]2C[C@H]3[C@@H]4N(C)c5ccccc5[C@]45C[C@@H](C2[C@H]5O)N3[C@@H]1O (some centres undefined)	?	-26%[21.1 µM]	·	·	·	·
Cc1ccc(-n2nc3c(=O)n(CC(=O)Nc4ccccc4F)nc(C)c3c2C)c(C)c1	?	18µM*	·	·	·	·
C=CCc1ccc(OCCn2nnc3ccccc32)c(OC)c1	10µM*	8.2µM*	?	-13%	-28%	25
COc1ccc(Nc2nc(N)nc(CSc3nc4ccccc4s3)n2)cc1	15µM*	16µM*	·	·	·	·
CCCCn1c(O)c(C(=O)/C=C/c2c[nH]c3ccccc23)c(=O)[nH]c1=O	-7%	?	?	16%	12%	·
CCOC(=O)C1CCCN(Cc2ccc(-c3ccccc3)cc2)C1 (centres undefined)	?	?	?	-3%	-1%	-9
C/C=C1/C[N+]2(C)CCC34C(=C(C=O)[C@H]1C[C@@H]32)Nc1ccccc14 (some centres undefined)	-20%	-7%	8%	19%	?	10
COC(=O)C1=C(c2ccc(F)cc2OCc2ccccc2)C[C@@H]2CC[C@H]1N2C(=O)NCc1ccccc1	?	?	?	-12%	-25%	?
COc1cccc(C(c2nnnn2C2CCCC2)N2CCC3(CC2)C(=O)NCN3c2ccccc2)c1OC (centres undefined)	?	15µM*	·	?	?	?
CC1OC(OC2C=C3CCC4C(CCC5(C)C(c6ccc(=O)oc6)CCC45O)C3(C)CC2)C(O)C(OC2OC(CO)C(O)C(O)C2O)C1O (centres undefined)	0.16µM*	0.18µM*	·	0.18µM*	0.21µM*	-71*
CC(C)Oc1ccc(CNC(=O)C2CCCN(S(=O)(=O)c3ccc4c(ccn4C)c3)C2)cc1 (centres undefined)	21µM*	21µM*	·	·	·	·
N#CC(C#N)=NNc1ccc(S(=O)(=O)N2CCCC2)cc1	?	16µM*	-27%	1%	-2%	-26
C[C@H]1C[C@@H]2[C@H]([C@@H](O)C[C@@]3(C)[C@H]2CC[C@]3(O)C(=O)COC(=O)CCC(=O)O)[C@@]2(C)C=CC(=O)C=C12	?	-16%	·	·	·	·
CCOC(=O)[C@@H]1[C@H]2COc3ccc(Br)cc3[C@H]2N2C(=O)N(c3cccc(C)c3)C(=O)[C@]12C	?	?	2%	6%	8%	7
O=[N+]([O-])c1ccc(N2CCOCC2)c2c1no[n+]2[O-]	0.18µM*	0.16µM*	·	5.2µM*	5.2µM*	-105*
Cc1cc(OCC(=O)OC(C)(C)C)c2c3c(c(=O)oc2c1)CCC3	-23%	-25%	17%	-3%	-1%	32
CCOC(=O)C1C2NC(=O)N(Cc3ccccc3)C1(C)Oc1c(OC)cccc12 (centres undefined)	-18%	-15%	-6%	-1%	0%	22
C=C(C)[C@@]12OC3(c4ccccc4)O[C@@H]1C1[C@@H]4O[C@]4(CO)[C@@H](O)[C@]4(O)C(=O)C(C)=C[C@H]4[C@@]1(O3)[C@H](C)[C@H]2OC(=O)/C=C/C=C/c1ccccc1 (some centres undefined)	16µM*	3.3µM*	·	?	?	97
CCOC(=O)[C@]12Cc3cc(Cl)ccc3[C@H]1N(C1CCCCC1)C(=O)c1ccccc12	2.3µM*	2.3µM*	·	2.3µM*	2.3µM*	-114*
SMILES	TDP1 cell CPT	TDP1 cell noCPT	ELG1 DNA repair	HT1080 IDH1KD tx	HT1080NT lethal	IL1B secr inh
CCCCn1c(=O)c(C(=O)Nc2ccsc2C(=O)OC)c(O)c2ccccc21	21µM*	5.2µM*	8%	-9%	1%	22
CN[C@@H](Cc1c[nH]c2ccccc12)C(=O)O	-4%	-5%	·	·	·	·
CC(C1=C(CCN(C)C)Cc2ccccc21)c1ccccn1 (centres undefined)	-26%	-6%	·	-2%	-1%	?
CN1CCc2nc(N)c(C#N)c(-c3ccccc3)c2C1	1%	-12%	-8%	9%	9%	30
CCOC(=O)[C@]12Cc3ccc4ccccc4c3[C@H]1N(Cc1ccccc1)C(=O)c1ccccc12	?	?	·	1%	-9%	-56*
CNc1ccc(C(=O)CC(O)CCC(C)C2OC(=O)CC(O)CC(=O)CC(O)CC(O)CC(O)CC(O)CC3(O)CC(O)C(C(=O)OC)C(CC(O[C@@H]4O[C@H](C)[C@@H](O)[C@H](N)[C@@H]4O)/C=C/C=C/C=C/C=C/C=C/C=C/C=C/C2C)O3)cc1 (some centres undefined)	3%	-24%	·	·	·	·
CC1=CC(=C2C(=O)NC(=O)NC2=O)C=C(C(F)(F)F)N1Cc1ccccc1	?	18µM*	?	?	?	10
Cc1[nH]c2ccc(OC(=O)N3CCOCC3)cc2c1C(=O)OC(C)C	?	?	?	-15%	-12%	-2
CC(NC(C)(C)C)C(=O)c1cccc(Cl)c1 (centres undefined)	-3%	16µM*!	23%	8%	16%	20
COc1cc2c(cc1O)-c1c(O)c(OC)cc3c1[C@H](C2)N(C)CC3	-43%	?	·	·	·	·
Cc1oc(-c2cccc(Cl)c2)nc1CN1CCC(C(=O)NCCCN2CCN(c3ccc(F)cc3)CC2)CC1	4.6µM*	2.9µM*	·	·	·	·
COc1cc(C2(C#N)CCN(C)CC2)cc(OC)c1OC	-12%	6%	·	14%	6%	3
CSCCC(c1nnnn1-c1ccc2c(c1)OCCO2)N1CCC(n2c(=O)[nH]c3ccccc32)CC1 (centres undefined)	7.3µM*	7.3µM*	·	?	?	?
OCC(CBr)(CBr)CBr	-1%	?	?	-1%	-4%	19
COC(=O)c1ccc(N2C(=O)CC(N3CCC(O)(c4ccc(Br)cc4)CC3)C2=O)cc1 (centres undefined)	?	-16%	-8%	0%	8%	18
c1ccc2sc(C3CCNCC3)nc2c1	7%	-26%	-19%	-2%	1%	22
